Screens deposited in PubChem BioAssay by The Scripps Research Institute Molecular Screening Center.
FXN GAA850 act – activators of GAA850 frataxin (FXN) promoter; activation, % at 6 µM; 360,000 compounds, 0.56% hits; HEK293 lucGAA850 FXN promoter luciferase reporter, 24 h; percent of 10 µM SAHA response; AID 540364;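 active = activation above the average of all compounds screened plus 3 SD, cutoff fixed separately per campaign, cut at about 7.5% in these data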;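 note: 0% = DMSO wells and 100% = 10 µM SAHA wells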
hcDAF-12 act – activates DAF-12 receptor from parasite H. contortus | activation, % at 6.8 µM | HEK293 hcDAF-12 lit1-tk-luc reporter, luminescence; 0% DMSO, 100% Δ7-dafachronic acid | 370,000 compounds, 1.4% hits | AID 652067;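 active = activation above the mean of all tested compounds plus 3 SD, cut at about 5.5% in these data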;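 note: 100% = response to 3 µM Δ7-dafachronic acid high control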
DAX1 inh-1 – inhibitors of human orphan nuclear receptor DAX1 (NR0B1). HEK293 Gal4-DAX1 luciferase reporter, luminescence. inhibition, % at 6.75 µM. 340,000 compounds, 0.99% hits. AID 504766;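 active = inhibition above the mean over all tested compounds plus 3 SD, cut at about 4.2% in these data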;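 note: 0% = DAX1-transfected cells with DMSO and 100% = empty-vector control cells with DMSO; inhibition shows as a rise in luminescence from relieved DAX1 repression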
Target sequence (P51843 207-470 limits assumed): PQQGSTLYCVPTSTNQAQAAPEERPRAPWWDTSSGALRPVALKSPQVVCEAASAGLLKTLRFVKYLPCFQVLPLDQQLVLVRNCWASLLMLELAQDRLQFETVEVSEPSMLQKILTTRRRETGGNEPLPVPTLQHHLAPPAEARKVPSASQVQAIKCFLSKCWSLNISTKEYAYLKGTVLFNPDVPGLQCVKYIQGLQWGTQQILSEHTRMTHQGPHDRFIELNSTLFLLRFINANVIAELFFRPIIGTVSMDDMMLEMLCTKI
hgDAF12 agonist – agonists of H. glycines DAF-12 nuclear receptor; activation, % at 6.8 µM; 370,000 compounds, 1.8% hits; HEK293 GAL4-hgDAF12 UAS-luciferase reporter, agonist luminescence; normalized to butyrate control;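 active = activation above a cutoff set at the mean of all screened compounds plus 3 SD, cut at about 10% in these data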;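 note: 0% = DMSO wells and 100% = sodium butyrate wells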
DAX1 inh-2 – blocks DAX1 repression of SF-1 activated StAR promoter; HEK293T StAR-luciferase reporter, SF-1/DAX-1 repression relief; inhibition, % at 6.8 µM; 370,000 compounds, 1.1% hits; AID 652010;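 active = inhibition above the mean over all tested compounds plus 3 SD, cut at about 3.6% in these data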;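 note: 0% = DAX-1 cells with DMSO and 100% = cells lacking DAX-1 with DMSO; higher inhibition means more luminescence from relief of DAX-1 repression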
ssDAF12 agonist – activators of S. stercoralis DAF-12 nuclear receptor | HEK293 ssDAF-12/GRIP1 lit1-tk-luc reporter, luminescence; % of 3 µM dafachronic acid response | activation, % at 6.8 µM | 370,000 compounds, 1% hits;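 active = activation above the mean over all tested compounds plus 3 SD, cut at about 0.9% in these data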;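 note: 0% = DMSO-only wells and 100% = 3 µM delta7-dafachronic acid wells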
hgDAF12 conf – hgDAF-12 agonism, confirmation assay; HEK293 GAL4-hgDAF12 luciferase reporter, agonist mode; percent of butyrate response; 3,300 compounds, 80% hits; activation, % at 6.8 µM; shares compounds with hgDAF12 agonist;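 active = mean activation over triplicate wells above the hit cutoff derived from the earlier primary screen, cut at about 11% in these data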;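 note: 0% = DMSO low control and 100% = 2 mM sodium butyrate high control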
LXR ag 2 – counter-screen for DAF-12 agonists: agonists of human LXR-beta; HEK293 Gal4-LXR luciferase reporter, 24 h; shares compounds with hgDAF12 agonist; 3,300 tested, under 10 active; activation, % at 6.8 µM;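 active = mean activation of the triplicate above a set limit carried over from the primary screen, none filed active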
An asterisk follows results filed as active. Sampled rows, rich in hits. Any-hit rate of the full collection: about 4.5%.

How did Cc1nc2cc(NC(=O)Nc3ccc(Br)cc3)ccc2o1 do in these assays?
FXN GAA850 act: 1; hcDAF-12 act: 2; DAX1 inh-1: 1; hgDAF12 agonist: 13*; DAX1 inh-2: 1; ssDAF12 agonist: -1; hgDAF12 conf: 10; LXR ag 2: 1

How did Cc1ccc(NC(=O)C2CCCN(S(=O)(=O)c3cccc4cccnc34)C2)cc1 (stereo not given) do in these assays?
FXN GAA850 act: -3; hcDAF-12 act: -1; DAX1 inh-1: 0; hgDAF12 agonist: 1; DAX1 inh-2: 0; ssDAF12 agonist: -1

What do the screens show for `COc1ccc(/C=C/S(=O)(=O)NCc2ccccc2)c(CNC(=O)OC(C)(C)C)c1`?
hcDAF-12 act: -1; hgDAF12 agonist: -1; DAX1 inh-2: -1; ssDAF12 agonist: -2

Results for CC(=O)Nc1ccc(-c2nc3ccc(NC(C)=O)cc3o2)cc1 ?
FXN GAA850 act: 4; hcDAF-12 act: 1; DAX1 inh-1: 1; hgDAF12 agonist: 8; DAX1 inh-2: 1; ssDAF12 agonist: 0

Results for COc1cccc(C(=O)Nc2ccc(C(=O)NCC3COc4ccccc4O3)cc2)c1 (stereo not given) ?
hcDAF-12 act: -5; hgDAF12 agonist: 0; DAX1 inh-2: -2; ssDAF12 agonist: -1

What do the screens show for `O=C(Nc1ccc(F)cc1)N[C@@H]1C[C@@H]2O[C@H](CO)CC[C@@H]2O[C@@H]1CCc1ccc(C2=CCCC2)cc1`?
hcDAF-12 act: 0; hgDAF12 agonist: 0; DAX1 inh-2: -1; ssDAF12 agonist: -2

How did CN[C@H]1C[C@H]2c3cc(-c4ccccc4C)ccc3CCN2C[C@H]1[C@H](C)O do in these assays?
hcDAF-12 act: 1; hgDAF12 agonist: 3; DAX1 inh-2: -1; ssDAF12 agonist: -2

What do the screens show for `CN(C)CCCNC(=S)N(CCCO)Cc1cc2cc3c(cc2[nH]c1=O)OCO3`?
FXN GAA850 act: 1; hcDAF-12 act: 5; DAX1 inh-1: 0; hgDAF12 agonist: 16*; DAX1 inh-2: 1; ssDAF12 agonist: 0; hgDAF12 conf: 0; LXR ag 2: 0

How did CCC(C)NC(=O)c1ccc2c(SCC(=O)O)c3c(nc2c1)CCCC3 (stereo not given) do in these assays?
FXN GAA850 act: 0; hcDAF-12 act: -2; DAX1 inh-1: 0; hgDAF12 agonist: 3; DAX1 inh-2: 0; ssDAF12 agonist: -1

What do the screens show for `C/C(=N\NC(=O)c1ccccn1)c1ccc(Cl)cc1`?
FXN GAA850 act: 5; hcDAF-12 act: 5; hgDAF12 agonist: 9; DAX1 inh-2: 3; ssDAF12 agonist: 0

What do the screens show for `Cc1ccc(Nc2ncnc(N)n2)cc1`?
FXN GAA850 act: 4; hcDAF-12 act: 2; DAX1 inh-1: 0; hgDAF12 agonist: 19*; DAX1 inh-2: 0; ssDAF12 agonist: -1; hgDAF12 conf: 5; LXR ag 2: 0

How did COC(=O)C[C@H]1CC[C@@H]2[C@H](COc3ccc(NC(=O)c4ccccc4OC)cc3C(=O)N2C)O1 do in these assays?
hcDAF-12 act: -2; hgDAF12 agonist: 15*; DAX1 inh-2: 0; ssDAF12 agonist: 0; hgDAF12 conf: 0; LXR ag 2: 0

Results for COc1ccc(-c2cn(-c3cccc(C)c3)c(=O)[nH]2)cc1OC ?
FXN GAA850 act: -3; hcDAF-12 act: 0; DAX1 inh-1: 1; hgDAF12 agonist: 6; DAX1 inh-2: 2; ssDAF12 agonist: -1

Results for COC(=O)C1CN(Cc2cn(Cc3ccc(Cl)cc3)nn2)CCS(=O)(=O)N1Cc1ccc(C)cc1 (stereo not given) ?
hcDAF-12 act: -4; hgDAF12 agonist: -4; DAX1 inh-2: -2; ssDAF12 agonist: -2

How did Cc1nn2cc(-c3ccc(Cl)cc3)nc2s1 do in these assays?
FXN GAA850 act: -1; hcDAF-12 act: 5; DAX1 inh-1: 2; hgDAF12 agonist: 14*; DAX1 inh-2: 3.9*; ssDAF12 agonist: 0; hgDAF12 conf: 16*; LXR ag 2: 1

How did COc1ccccc1CNC(=O)CN1C(=O)NC2(CCCCCCC2)C1=O do in these assays?
FXN GAA850 act: 2; hcDAF-12 act: 0; DAX1 inh-1: 0; hgDAF12 agonist: -1; DAX1 inh-2: -1; ssDAF12 agonist: 0

What do the screens show for `C=CCNc1nc(-c2ccc(Cl)cc2)cs1`?
FXN GAA850 act: 4; hcDAF-12 act: 4; DAX1 inh-1: 4; hgDAF12 agonist: 14*; DAX1 inh-2: 2; ssDAF12 agonist: 1; hgDAF12 conf: 15*; LXR ag 2: 1

Results for CN(c1ccccc1)S(=O)(=O)c1cccc(NC(=O)c2cc3ccccc3oc2=O)c1 ?
FXN GAA850 act: 5; hcDAF-12 act: 5; DAX1 inh-1: 2; hgDAF12 agonist: 16*; DAX1 inh-2: 2; ssDAF12 agonist: 1; hgDAF12 conf: 10; LXR ag 2: 0

How did CCCCCCNC(=O)C1CSCCS(=O)(=O)N1Cc1ccc(C)cc1 (stereo not given) do in these assays?
hcDAF-12 act: 0; hgDAF12 agonist: -1; DAX1 inh-2: 1; ssDAF12 agonist: -1

Results for c1cc(-c2cc3cc(N4CCOCC4)ccc3o2)cs1 ?
FXN GAA850 act: -1; hcDAF-12 act: 5; DAX1 inh-1: 4.8*; hgDAF12 agonist: 15*; DAX1 inh-2: 3; ssDAF12 agonist: 0; hgDAF12 conf: 14*; LXR ag 2: 1

What do the screens show for `Cc1nc2ccc(NC(=O)Cc3cccc(F)c3)cc2s1`?
FXN GAA850 act: -1; hcDAF-12 act: 0; DAX1 inh-1: 0; hgDAF12 agonist: 0; DAX1 inh-2: 1; ssDAF12 agonist: -1

What do the screens show for `O=C(O)c1cccc(-c2nnn(Cc3ccccc3)n2)c1`?
FXN GAA850 act: 4; hcDAF-12 act: 5.7*; DAX1 inh-1: -1; hgDAF12 agonist: 15*; DAX1 inh-2: 2; ssDAF12 agonist: 1; hgDAF12 conf: 11*; LXR ag 2: 1

Results for Cn1cccc1/C=C1\SC(=O)N(c2ccccc2)C1=O ?
FXN GAA850 act: 1; hcDAF-12 act: 3; DAX1 inh-1: 3; hgDAF12 agonist: 16*; DAX1 inh-2: 2; ssDAF12 agonist: 0; hgDAF12 conf: 20*; LXR ag 2: 1

What do the screens show for `CC(=O)N1CCc2cc(N=NC3=C(O)CC(C)(C)CC3=O)ccc21`?
FXN GAA850 act: 2; hcDAF-12 act: 3; DAX1 inh-1: 3; hgDAF12 agonist: 15*; DAX1 inh-2: 3.9*; ssDAF12 agonist: 0; hgDAF12 conf: 17*; LXR ag 2: 1
